Experimental findings from the OligoGym collection are described below.
Further: reference of the scale not given here.

The target in the first test is HBB. Kind of test: pooled miR-30 sensor sort-seq; sequence = guide strand. The settings on record: shRNA.
For ATCAGGAGTGGACAGATCCCCA, the sensor-assay potency score (higher = more potent) was -1.55.
Still for that read-out and setting: the figure for ATTCTTTGCCAAAGTGATGGGC is -0.706.
TTTAGTAGTTGGACTTAGGGAA showed a sensor-assay potency score (higher = more potent) of 0.165.
ACCACCAACTTCATCCACGTTC gave a sensor-assay potency score (higher = more potent) of -1.74.
The same measure, in the same setting: the figure for TAGACCACCAGCAGCCTGCCCA is -0.865; for AACTTCATCCACGTTCACCTTG it is -0.552.
For the sequence TTCTTTGCCAAAGTGATGGGCC, the sensor-assay potency score (higher = more potent) is -0.0247.

Another test deals with HBD. The test is described as above. The following applies: shRNA.
Take ATTCCTTGCCAAAGTTGCGGGC: the sensor-assay potency score (higher = more potent) was -0.495.
The sequence AGCCACACCAGCCACCACCTTC returned a sensor-assay potency score (higher = more potent) of -1.62.
Sequence TTCACTTTGCCCCACAGGGCAT registered a sensor-assay potency score (higher = more potent) of -0.844.
As for AATTCCTTGCCAAAGTTGCGGG, the sensor-assay potency score (higher = more potent) is -0.612.
In the case of ACCACCAACTGCATCCACGTTC, the sensor-assay potency score (higher = more potent) is -1.79.
On the same count and under the same terms, the same measure for ACTAAAGGCACCTAGCACCTTC: -0.765; for TCAGCTGAGAAAAAGTGCCCTT: -0.0837; for ACACACACCAGCACATTGCCCA: -0.428.
Sequence AACAGCATCAGGAGAGGACAGA had a sensor-assay potency score (higher = more potent) of -1.5.
TAGACCACCAGTAATCTGCCCA: the sensor-assay potency score (higher = more potent) is -0.29.

A further test concerns the target HBM. The description is as above. The following applies: shRNA.
TTGGTGCTGGGGTACACCGTGA gave a sensor-assay potency score (higher = more potent) of -1.01.
TCAGGTCCCAGACCTGCGCGAT showed a sensor-assay potency score (higher = more potent) of -1.04.
Same read-out and setting: the same measure for TGAACTCGTCCTGCAGGTGGGA: -0.648.
On to ATTAGCAGCGGAAAGTTGGCTG, for which the sensor-assay potency score (higher = more potent) turned out to be 0.235.
For the sequence TGCATTTGCACGGTGAACTCGT, the sensor-assay potency score (higher = more potent) is 0.113.
The sequence TGCACGGTGAACTCGTCCTGCA yielded a sensor-assay potency score (higher = more potent) of -1.03.
The sequence TTTGCACGGTGAACTCGTCCTG yielded a sensor-assay potency score (higher = more potent) of 0.188.
On the same count and under the same terms, the same measure for AACACTGGATTAGCAGCGGAAA: -1.52; for TTGCACGGTGAACTCGTCCTGC: 0.462; for TCCACGTGCTGCACCGCCGCGC: -1.37.
As for TTGTCCACGTGCTGCACCGCCG, the sensor-assay potency score (higher = more potent) was -1.46.
Turning to TGCGGGAAGTAGACCTTGGTGC, the sensor-assay potency score (higher = more potent) is -0.583.

The target in the next test is HBQ1. The description is as above. The settings on record: shRNA.
In the case of ATAACGTGGCTCAGGAACTTGT, the sensor-assay potency score (higher = more potent) is -1.13.
TTACCAGCAGGCAGTGGCCCAG: the sensor-assay potency score (higher = more potent) is -1.7.
Still for that read-out and setting: the same measure for TGGGAGAAGTAGGTCTTCGTGG: -0.972.
Same read-out and setting: the figure for AAGTCTCCGGGGTAGTGCCGGG is -1.01.
As for TTCCAGGGCCTCTGTCGTGTAG, the sensor-assay potency score (higher = more potent) is -1.54.
Same read-out and setting: the figure for TGGGCTCTGACTTGTGAGGAGC is -1.65.
Take TAGGTCGTCCAGGCGCTCCACG: the sensor-assay potency score (higher = more potent) was -1.23.
Sequence AGAAGTAGGTCTTCGTGGCGGG registered a sensor-assay potency score (higher = more potent) of -0.804.
Take TGTCGTGTAGACGCCGACGTTG: the sensor-assay potency score (higher = more potent) was -0.887.
As for AAGTAGGTCTTCGTGGCGGGGA, the sensor-assay potency score (higher = more potent) was -0.359.
